Experiment [1] has as its target RAC-alpha serine/threonine-protein kinase (Homo sapiens) (UniProt P31749). The settings on record: at 0.1 µM.
The target is the same in experiment [2]. The settings on record: at 1 µM.
Experiment [3] concerns the target RAC-beta serine/threonine-protein kinase (Homo sapiens) (UniProt P31751). The settings on record: at 0.1 µM.
The target is the same in experiment [4]. The settings on record: at 1 µM.
The target of experiment [5] is RAC-gamma serine/threonine-protein kinase (Homo sapiens) (UniProt Q9Y243). Particulars: at 0.1 µM.
The target is the same in experiment [6]. Particulars: at 1 µM.
For experiment [7], the target named is G protein-coupled receptor kinase 6 (Homo sapiens) (UniProt P43250). The settings on record: at 0.1 µM.
For experiment [8] the target is unchanged. Particulars: at 1 µM.
Experiment [9] has as its target T1, Rhodopsin kinase GRK7 (Homo sapiens) (UniProt Q8WTQ7).
T1 sequence (whole entry): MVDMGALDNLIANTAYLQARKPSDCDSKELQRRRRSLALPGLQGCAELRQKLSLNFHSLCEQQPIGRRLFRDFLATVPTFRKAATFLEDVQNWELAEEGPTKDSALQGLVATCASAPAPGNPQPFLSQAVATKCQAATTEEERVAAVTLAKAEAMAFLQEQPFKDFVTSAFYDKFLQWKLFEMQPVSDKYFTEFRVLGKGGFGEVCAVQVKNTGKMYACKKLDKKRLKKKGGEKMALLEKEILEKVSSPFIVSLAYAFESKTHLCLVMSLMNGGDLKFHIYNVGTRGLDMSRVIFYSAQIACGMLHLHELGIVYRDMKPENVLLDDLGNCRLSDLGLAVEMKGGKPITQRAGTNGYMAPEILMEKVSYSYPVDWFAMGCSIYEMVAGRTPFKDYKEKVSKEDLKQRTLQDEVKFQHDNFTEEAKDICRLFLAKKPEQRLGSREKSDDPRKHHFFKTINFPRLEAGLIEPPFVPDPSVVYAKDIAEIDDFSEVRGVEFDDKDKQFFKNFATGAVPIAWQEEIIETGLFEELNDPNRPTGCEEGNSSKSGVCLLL
The settings on record: at 0.1 µM.

Experiment [10] addresses T1, Rhodopsin kinase GRK7 (Homo sapiens). The settings on record: at 1 µM.

Structures are written as SMILES.

Drawing on ChEMBL document CHEMBL1961873, “Compounds: GSK PKIS; Assays: Nanosyn kinase panel” (2012), this text covers inhibition for 17 compounds.

A word on the inhibition: it is the change of the read-out against control, counted positive when it falls.

Chain of RAC-gamma serine/threonine-protein kinase (Homo sapiens) (Q9Y243 whole entry): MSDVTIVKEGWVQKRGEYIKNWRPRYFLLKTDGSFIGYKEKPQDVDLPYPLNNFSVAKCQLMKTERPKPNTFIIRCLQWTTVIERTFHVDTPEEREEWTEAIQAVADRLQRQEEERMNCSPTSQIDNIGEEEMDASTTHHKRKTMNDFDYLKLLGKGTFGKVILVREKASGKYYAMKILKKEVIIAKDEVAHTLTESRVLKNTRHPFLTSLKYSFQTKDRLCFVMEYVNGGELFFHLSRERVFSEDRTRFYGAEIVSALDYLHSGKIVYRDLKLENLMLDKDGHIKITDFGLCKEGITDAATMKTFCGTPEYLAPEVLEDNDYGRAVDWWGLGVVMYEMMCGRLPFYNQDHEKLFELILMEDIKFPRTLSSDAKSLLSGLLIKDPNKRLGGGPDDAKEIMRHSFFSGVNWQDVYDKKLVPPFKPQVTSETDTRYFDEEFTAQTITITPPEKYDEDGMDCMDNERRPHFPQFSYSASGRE
Chain of RAC-beta serine/threonine-protein kinase (Homo sapiens) (P31751 whole entry): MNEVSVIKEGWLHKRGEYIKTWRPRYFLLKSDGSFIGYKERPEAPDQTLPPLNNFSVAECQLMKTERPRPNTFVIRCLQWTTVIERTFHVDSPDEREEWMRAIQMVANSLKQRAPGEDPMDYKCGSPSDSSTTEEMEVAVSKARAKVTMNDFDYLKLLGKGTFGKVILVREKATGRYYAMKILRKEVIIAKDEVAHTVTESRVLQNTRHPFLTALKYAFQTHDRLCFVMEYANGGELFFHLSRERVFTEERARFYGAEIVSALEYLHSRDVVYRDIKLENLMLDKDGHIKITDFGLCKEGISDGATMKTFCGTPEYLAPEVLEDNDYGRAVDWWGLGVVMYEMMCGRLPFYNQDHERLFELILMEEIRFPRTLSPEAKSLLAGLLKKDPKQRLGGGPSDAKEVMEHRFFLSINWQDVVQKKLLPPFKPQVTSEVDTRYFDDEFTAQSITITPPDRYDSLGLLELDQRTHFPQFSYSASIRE
Chain of RAC-alpha serine/threonine-protein kinase (Homo sapiens) (P31749 whole entry): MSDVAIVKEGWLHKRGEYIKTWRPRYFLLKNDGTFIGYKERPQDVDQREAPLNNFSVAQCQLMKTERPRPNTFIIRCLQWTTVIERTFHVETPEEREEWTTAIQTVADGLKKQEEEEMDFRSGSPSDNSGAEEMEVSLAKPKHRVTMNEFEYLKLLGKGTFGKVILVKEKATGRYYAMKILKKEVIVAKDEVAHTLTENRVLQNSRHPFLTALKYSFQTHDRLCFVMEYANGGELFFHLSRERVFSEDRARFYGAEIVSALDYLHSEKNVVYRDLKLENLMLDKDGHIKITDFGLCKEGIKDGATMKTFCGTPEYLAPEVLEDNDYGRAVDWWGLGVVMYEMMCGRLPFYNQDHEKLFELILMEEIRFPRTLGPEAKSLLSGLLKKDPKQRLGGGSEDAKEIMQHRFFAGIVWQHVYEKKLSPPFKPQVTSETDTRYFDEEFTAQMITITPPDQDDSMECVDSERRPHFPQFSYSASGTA
Chain of G protein-coupled receptor kinase 6 (Homo sapiens) (P43250 whole entry, looked up): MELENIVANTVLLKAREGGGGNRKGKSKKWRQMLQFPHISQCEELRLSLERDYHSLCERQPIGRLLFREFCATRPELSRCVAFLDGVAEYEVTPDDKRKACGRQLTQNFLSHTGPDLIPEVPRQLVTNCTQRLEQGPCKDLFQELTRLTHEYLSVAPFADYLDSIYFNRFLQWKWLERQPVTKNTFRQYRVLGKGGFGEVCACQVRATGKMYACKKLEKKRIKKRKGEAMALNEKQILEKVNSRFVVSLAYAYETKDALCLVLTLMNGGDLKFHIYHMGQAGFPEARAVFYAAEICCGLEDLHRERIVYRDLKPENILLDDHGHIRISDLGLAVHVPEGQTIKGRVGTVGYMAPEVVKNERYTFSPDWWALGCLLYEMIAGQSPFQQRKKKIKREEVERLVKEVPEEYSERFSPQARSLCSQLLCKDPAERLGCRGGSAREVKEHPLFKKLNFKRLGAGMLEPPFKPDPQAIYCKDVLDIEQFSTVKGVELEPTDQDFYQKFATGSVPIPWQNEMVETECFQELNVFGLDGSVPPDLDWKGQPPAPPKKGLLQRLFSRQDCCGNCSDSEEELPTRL

As for `COc1ccc(CNC(=O)c2ccc(-c3cc(-c4nnc(C)o4)ccc3C)cc2)cc1`, the inhibition was found to be 0.11% in experiment [1]; 0.4% in experiment [2]; 0.92% in [3]; 1.2% in [4]; 0.06% in [5]; 0.12% in experiment [6]. Further, the inhibition in experiment [7] was 6.21%; in [8], 16.4%; in experiment [9], 2.86%; in experiment [10] it was 10.6%.

Regarding `Cc1ccc2c(-c3ccnc(Nc4ccccc4)n3)c(-c3ccc(F)cc3)nn2n1`, the inhibition was 0.59% in experiment [1]; 0.99% in experiment [2]; 2.02% in experiment [3]; 1.95% in experiment [4]; 1.53% in [5]; 1.01% in experiment [6]. In addition, the inhibition in experiment [7] was 0.38%; in experiment [8] it was -3.54%; in [9] it was 1.12%; in experiment [10], -6.29%.

Turning to `COc1ccc(-c2cc3c(N)ncnc3o2)cc1`, the inhibition in [1] was -0.96%; in experiment [2] it was -1.46%; in experiment [3], -0.81%; in experiment [4] it was -0.64%; in experiment [5] it was -1.06%; in [6], 1.62%. The inhibition was -0.25% in [7], 0.98% in experiment [8], 3.4% in experiment [9] and -1.5% in [10].

As to `Fc1ccc(-c2cc(-c3c[nH]nc3-c3ccccn3)ccn2)cc1`, the inhibition came out at 0.11% in experiment [1]; 0.95% in experiment [2]; 1.68% in experiment [3]; 2.45% in [4]; 0.98% in experiment [5]; 1.5% in experiment [6]. Besides, the inhibition in [7] was 7.85%; in experiment [8] it was 15.7%; in experiment [9], 3.52%; in experiment [10], 13.4%.

For the compound `O=S(=O)(CCNCc1ccc(-c2ccc3ncnc(Nc4ccc(OCc5cccc(F)c5)c(Cl)c4)c3c2)o1)c1ccccc1`, the inhibition in experiment [1] was 1.7%; in experiment [2], 1.71%; in experiment [3], 2.21%; in experiment [4], 3.29%; in [5], 0.84%; in experiment [6] it was 3.13%. In addition, the inhibition in experiment [7] was determined as 1.68%; in [8], 1.4%; in experiment [9], 8.83%; in experiment [10], 2.27%.

On to `Fc1ccc(-c2nn3ccccc3c2-c2ccncc2)cc1`, for which the inhibition in [1] was determined as 0.06%; in experiment [2], 1.28%; in experiment [3], 0.35%; in experiment [4], 1.43%; in [5], 1.01%; in experiment [6] it was 4.38%. In addition, the inhibition in experiment [7] is 0.75%; in experiment [8] it was -0.76%; in [9] it was 0.65%; in experiment [10], 3.13%.

As for `COC(=O)Nc1nc2ccc(S(=O)(=O)c3ccc(NC(=O)Nc4cc(C(F)(F)F)ccc4F)cc3)cc2[nH]1`, the inhibition turned out to be 1.04% in [1]; 0.21% in [2]; 1.6% in experiment [3]; 1.74% in [4]; 2.62% in experiment [5]; 2.2% in experiment [6]. In addition, the inhibition was -1.79% in experiment [7], -0.49% in experiment [8], 4.02% in experiment [9] and 1.96% in experiment [10].

Take `Fc1cccc(COc2ccc(Nc3ncnc4sc(-c5ccco5)cc34)cc2Cl)c1`: the inhibition in [1] was determined as 0.99%; in [2], 0.75%; in [3] it was 0.95%; in [4], 1.84%; in experiment [5], 0.12%; in experiment [6], 50.3%. The inhibition in [7] came to 2.57%; in [8], 11.6%; in experiment [9], 11.4%; in experiment [10] it was 43.4%.

Turning to `CN(C)CCOc1ccc(-c2nc(-c3ccncc3)c(-c3ccc4c(c3)CC/C4=N\O)[nH]2)cc1`, the inhibition in [1] was 0.74%; in [2] it was 0.83%; in experiment [3], 1.02%; in experiment [4] it was 0.67%; in experiment [5] it was 1.29%; in [6], 0.51%. The inhibition in experiment [7] stood at 3.13%; in experiment [8], 2.76%; in experiment [9], 1.71%; in [10], 0.18%.

Regarding `[O-][S+]1CCN(Cc2ccc(-c3ccc4ncnc(Nc5ccc(OCc6cccc(F)c6)c(Cl)c5)c4c3)o2)CC1`, the inhibition is 2.98% in experiment [1]; 0.19% in experiment [2]; 3.72% in experiment [3]; 3.57% in experiment [4]; 2.4% in experiment [5]; 2.54% in [6]. Also, the inhibition amounted to 3.23% in experiment [7], 4.79% in [8], 9.08% in experiment [9] and 2.57% in experiment [10].

For the compound `CNC(=O)c1cncc(/C=C/c2ccccc2Cl)c1`, the inhibition in experiment [1] is 0.07%; in experiment [2], 1.96%; in [3] it was 0.21%; in [4], 0.07%; in [5], -0.57%; in experiment [6] it was 0.32%. Moreover, the inhibition in [7] stood at 1.74%; in [8], 10.9%; in experiment [9] it was 2.3%; in experiment [10], 10.8%.

Consider `CN1CCC(n2cnc(-c3ccc(F)cc3)c2-c2ccnc(Nc3ccccc3)n2)CC1`, for which the inhibition in experiment [1] amounted to 0.23%; in experiment [2], 1.05%; in experiment [3], 0.63%; in [4] it was 0.8%; in [5] it was 2.25%; in experiment [6], 5.43%. Also, the inhibition in [7] worked out at 2.34%; in experiment [8], 2.65%; in experiment [9], 2.84%; in experiment [10], 6.42%.

As for `c1cc(-c2cnn3nc(N4CCOCC4)ccc23)nc(NC2CC2)n1`, the inhibition in experiment [1] was found to be 0.69%; in experiment [2], 1.04%; in experiment [3] it was 3.2%; in [4], 2.75%; in experiment [5], 1.36%; in [6], 1.78%. In addition, the inhibition in experiment [7] is 0.85%; in experiment [8], 1.72%; in experiment [9], 3.91%; in [10], 6.6%.

As to `COC(=O)Nc1nc2ccc(Oc3ccc(NC(=O)Nc4cccc(Cl)c4)cc3)cc2[nH]1`, the inhibition in experiment [1] is -0.35%; in [2], -0.4%; in experiment [3], -0.4%; in experiment [4] it was 0.5%; in experiment [5] it was -0.34%; in experiment [6] it was 1.86%. In addition, the inhibition is -1.85% in experiment [7], 0.02% in [8], 3.03% in [9] and 16.8% in experiment [10].

As for `Nc1nc(-c2cccc(Cl)c2)c(-c2ccc3ncccc3n2)s1`, the inhibition is -0.22% in experiment [1]; 0.39% in experiment [2]; 1.97% in experiment [3]; 2.05% in experiment [4]; 1.92% in [5]; 0.68% in experiment [6]. Further, the inhibition came to 10.4% in experiment [7], 15.4% in [8], 7.84% in experiment [9] and 13.8% in [10].

For the compound `CS(=O)(=O)CCNCc1coc(-c2ccc3ncnc(Nc4ccc(OCc5ccccc5)cc4)c3c2)c1`, the inhibition in experiment [1] is 0.45%; in experiment [2] it was 0.14%; in [3], -0.99%; in experiment [4], 1.09%; in [5], -0.18%; in experiment [6] it was 3.26%. Besides, the inhibition worked out at 4.06% in experiment [7], 12.1% in experiment [8], 6.27% in experiment [9] and 5.05% in [10].

As to `COc1ccc(-c2cc(-c3c[nH]nc3-c3ccccn3)ccn2)cc1`, the inhibition in [1] was found to be 0.93%; in [2] it was 1.5%; in experiment [3], 2.54%; in experiment [4], 1.95%; in [5], 1.66%; in experiment [6], 1.52%. Moreover, the inhibition in experiment [7] was determined as 8.13%; in experiment [8], 8.91%; in experiment [9], 3.59%; in experiment [10], 6.26%.
